Assay outcomes as filed in PubChem.
A selection: hits, their analogues and other compounds. The true share with any hit is near 4%.
Shn3 inh set2 = reduction of Shn3 3'UTR firefly luciferase signal, primary screen, Schnurri-3 inhibitor project, cell-based, Clone20 osteoblasts, set 2 | Clone20 osteoblast Shn3 3'UTR firefly luciferase, 24 h | inhibition, % at 12.5 µM | actives 0.52% (n = 360,000) | AID 588674, 2011;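 active = mean inhibition of at least 75% with every replicate also reaching 75%; inconclusive = mean inhibition at least 75% but some replicate below; inactive = mean inhibition below 75%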;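 also: 0% = median of neutral control wells and 100% = pilot-screen positive control compound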
PAX8 reporter = inhibitors of PAX8-driven TPO luciferase reporter, primary screen, RMG-I cells, single concentration; SteadyGlo, 24 h; inhibition, % at 12.6 µM; actives 1.2% (n = 360,000);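 active = mean replicate inhibition at least 60% with every replicate also reaching 60%; inconclusive = only one of the two criteria is met; inactive = mean below 60% and not all replicates reaching 60%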;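 also: luciferase light reporting Pax8 driven TPO promoter activity; plate controls were median of neutral control wells for no effect and mitoxantrone controls for full effect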
Beta cell apopt = inhibitors of cytokine-induced beta cell apoptosis, primary screen, luminescence; INS-1E cytokine-induced death, ATP luminescence, 48 h; percent of positive-control rescue, neutral wells zero; protection from apoptosis, % (no concentration beside the values); actives 0.8% (n = 300,000);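 active = Every replicate reaches about 75%, or at least half do and their mean reaches it too, limit read from the data; inconclusive = At least half of replicates reach the limit but their mean does not; inactive = Under half of replicates reach the limit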;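 also: 0% = cytokine-treated negative control wells and 100% = positive control rescue; higher means more ATP so stronger rescue from cytokine killing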
Gli-Sufu block = Gli-Sufu pathway antagonists, primary screen, luciferase luminescence, Sufu-KO-LIGHT cells, uHTS; inhibition, % at 5 µM; actives 0.74% (n = 340,000); Sufu-KO-LIGHT fibroblasts, Gli luciferase reporter luminescence;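 active = inhibition above about 55%, limit read from the data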;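 also: 0% = DMSO-treated cells and 100% = wells with medium but no cells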
Mdm2 MdmX PPI = inhibitors of human Mdm2-MdmX association, primary screen, cell-based, luminescence, split luciferase, SaOS-2, uHTS; Protein Mdm4 (Homo sapiens) + E3 ubiquitin-protein ligase Mdm2 (Homo sapiens), …; SaOS-2 split-luciferase Mdm2/MdmX complementation; inhibition, % at 8 µM; actives 3% (n = 330,000); AID 485346, 2010;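 active = inhibition of at least 50% at 8 µM in the primary screen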
Target sequence (O15151 whole entry, looked up): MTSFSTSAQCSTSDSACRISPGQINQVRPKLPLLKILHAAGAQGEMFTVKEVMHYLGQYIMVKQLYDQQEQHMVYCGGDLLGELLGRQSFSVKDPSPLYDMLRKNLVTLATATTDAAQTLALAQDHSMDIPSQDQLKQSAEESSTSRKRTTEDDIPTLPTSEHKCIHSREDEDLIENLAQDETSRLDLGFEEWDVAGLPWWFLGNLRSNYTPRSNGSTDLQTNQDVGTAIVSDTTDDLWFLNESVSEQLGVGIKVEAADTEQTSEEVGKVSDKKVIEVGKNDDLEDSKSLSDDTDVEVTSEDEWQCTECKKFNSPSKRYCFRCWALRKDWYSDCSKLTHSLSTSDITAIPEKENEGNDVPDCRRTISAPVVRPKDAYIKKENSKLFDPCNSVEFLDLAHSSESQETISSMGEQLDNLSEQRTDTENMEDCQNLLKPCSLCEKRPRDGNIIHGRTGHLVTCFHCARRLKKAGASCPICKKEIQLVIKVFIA
Target sequence (Q00987 whole entry, looked up): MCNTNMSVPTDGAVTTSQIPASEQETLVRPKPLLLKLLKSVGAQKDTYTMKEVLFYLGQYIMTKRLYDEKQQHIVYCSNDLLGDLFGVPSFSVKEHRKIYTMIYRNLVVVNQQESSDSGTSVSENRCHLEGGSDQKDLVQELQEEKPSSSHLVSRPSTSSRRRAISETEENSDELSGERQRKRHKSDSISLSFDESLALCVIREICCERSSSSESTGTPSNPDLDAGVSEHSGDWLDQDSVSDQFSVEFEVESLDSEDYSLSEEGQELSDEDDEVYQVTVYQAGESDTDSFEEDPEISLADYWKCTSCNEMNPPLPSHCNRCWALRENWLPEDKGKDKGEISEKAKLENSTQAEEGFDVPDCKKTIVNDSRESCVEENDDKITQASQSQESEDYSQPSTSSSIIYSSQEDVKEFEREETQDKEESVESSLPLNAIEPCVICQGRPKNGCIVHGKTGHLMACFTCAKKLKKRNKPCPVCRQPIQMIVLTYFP
CSC inhib = cancer stem cell viability inhibitors, primary screen, luminescence; cancer stem cell-like cells viability; actives 1.1% (n = 300,000); AID 2717, 2010; inhibition, % at 7.5 µM; in the data active = inhibition above about 75%; inconclusive = no clear call, values can overlap the other calls; tested in HMLE shEcad cells
Mdm2-MdmX conf = Mdm2-MdmX complex disruptors, retested hits, confirmation, luminescence, single concentration; shares compounds with Mdm2 MdmX PPI; Mdm2-MdmX binding, luminescent assay; inhibition, % at 8 µM; actives 55% (n = 10,000); in the data active = inhibition above about 40%
Full FLuc ctr = full-length luciferase signal inhibition, confirmation, counter-screen for Mdm2/MdmX interaction inhibitor project, cell-based, single concentration, SaOS-2; SaOS-2 full-length luciferase counterscreen, luminescence; actives 77% (n = 6,200); inhibition, % at 8 µM; shares compounds with Mdm2 MdmX PPI; AID 504607, 2011;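 active = mean inhibition at 8 µM reaching about 37%, which flags the compound as non-specific, limit read from the data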;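 also: p53-null SaOS-2 cells with luciferase driven by a doxycycline-inducible promoter; compound on cells about two nights before reading with doxycycline added after day one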
* hit, by the source's call; u = inconclusive; x = not tested or not shown.

SMILES	Shn3 inh set2	PAX8 reporter	Beta cell apopt	Gli-Sufu block	Mdm2 MdmX PPI	CSC inhib	Mdm2-MdmX conf	others
CC(=O)N(C)C[C@H]1Oc2ncc(C#Cc3ccc(F)cc3)cc2C(=O)N([C@H](C)CO)C[C@H]1C	x	-18.1	x	x	x	x	x
CCc1nnc(NC(=O)CCS(=O)(=O)c2ccccc2)s1	-12.9	9.4	-22.6	21.5	51.2*	1.3	24.5
Cc1cc(N/N=C/c2cccc(Cl)c2)nc(-n2nc(C)cc2C)n1	41.8	14.7	103.2*	-3.7	64.0*	20.0	30.7
CCOC(=O)c1ccccc1Nc1cn(C(C)=O)c2ccccc12	2.3	x	2.4	-13.1	58.5*	55.0	46.5*	Full FLuc ctr=79.9*
COc1ccc(CNCCc2ccccc2)cc1OCC(N)=O	-37.5	x	4.6	-3.5	3.8	14.4	x
CCN1CCN(CCNC(=O)C2CCN(Cc3nc(-c4ccc(Cl)cc4)oc3C)CC2)CC1	x	x	4.2	x	99.2*	7.9	52.7*	Full FLuc ctr=37.4*
COc1ccc(CN(C)C[C@@H]2OCCCC[C@@H](C)Oc3ccc(NC(=O)Nc4ccc(OC)cc4)cc3C(=O)N([C@@H](C)CO)C[C@H]2C)cc1	x	-8.2	x	x	x	x	x
c1cc(C2CCCCC2)ccc1Oc1nc(N2CCOCC2)nc(N2CCOCC2)n1	1.3	x	-1.6	3.5	62.7*	-16.8	16.9
CCC1CCCCN1S(=O)(=O)c1ccc(C(=O)N(CCCN(C)C)c2nc3cc4c(cc3s2)OCO4)cc1 (stereo not drawn)	0.5	x	-4.8	34.0	63.0*	4.2	43.0*	Full FLuc ctr=58.5*
CCOC(=O)N1CCN(Cc2nc3ccc([N+](=O)[O-])cc3c(=O)n2-c2ccccc2F)CC1	55.3	27.8	1.4	5.0	52.4*	15.3	41.0*	Full FLuc ctr=75.3*
N/C(=N\c1nc2ccccc2o1)NC(=O)c1cccc(Cl)c1	-5.7	7.2	10.0	-4.2	50.7*	19.6	16.9
CCN1CCN(Cc2ccc(NC(=O)c3ccc(C)c(NC(=O)c4nccnc4N)c3)cc2C(F)(F)F)CC1	35.6	5.1	10.4	37.2	97.0*	39.1	63.7*	Full FLuc ctr=42.2*
CC(C)NC(=O)Nc1ccc2c(c1)CC(=O)N([C@@H](C)CO)C[C@@H](C)[C@H](CN(C)S(C)(=O)=O)O2	x	5.6	x	x	x	x	x
Cc1nn2c(NCc3ccccn3)cc(C(C)C)nc2c1-c1ccccc1	41.2	24.2	61.2	-8.0	63.6*	50.7	41.0*	Full FLuc ctr=28.7
O=C(CNC(=O)c1ccccc1O)N/N=C/c1cc(Br)ccc1OC(=O)/C=C/c1ccco1	x	41.8	88.5*	-1.0	51.5*	-2.2	70.2*	Full FLuc ctr=41.1*
O=C(CCN1C(=O)/C(=C/c2ccccc2)SC1=S)NNC(=O)c1ccncc1	-8.8	7.9	x	6.0	-33.7	-3.9	x
O=C1CN(S(=O)(=O)c2cc(Br)ccc2Br)CCN1	-19.1	-8.3	-0.6	-2.5	1.8	-12.9	x
COc1ccc(NC(=O)N(C)C[C@@H]2OCCCC[C@@H](C)Oc3ccc(NS(=O)(=O)c4ccc(Cl)cc4)cc3C(=O)N([C@@H](C)CO)C[C@H]2C)cc1	x	-11.4	x	x	x	x	x
COC(=O)[C@H](Cc1ccccc1)N1C(=O)O[C@@H](Cc2ccccc2)[C@H]1/C=C/C1CC1	x	14.0	x	x	x	x	x
O=C(Cc1ccccc1)Nc1scc(-c2ccccc2)c1C(=O)N1CCOCC1	6.8	x	8.6	2.8	13.8	-12.8	x
Cc1oc(-c2ccc(Cl)cc2)nc1CN1CCC(C(=O)N2CCc3ccccc3C2)CC1	46.0	x	2.0	7.1	51.6*	17.1	37.2	Full FLuc ctr=58.5*
N#Cc1ccccc1/C=N/Nc1nc(-c2ccccc2)c2cc(Br)ccc2n1	25.0	0.0	9.7	5.3	55.0*	2.6	3.1
O=c1cc(CN2CCN(C/C=C/c3ccccc3)CC2)c2cc(O)c(-c3ccccc3)cc2o1	30.9	x	19.7	9.4	50.0*	13.4	42.5*	Full FLuc ctr=65.2*
CCCCCCc1cc2cc(C(=O)Nc3ccc(OC)cc3)c(=O)oc2cc1O	18.3	1.9	50.4	34.0	100.1*	54.3	34.3
C[C@H]1CCCCO[C@@H](CN(C)Cc2ccc(C(F)(F)F)cc2)[C@@H](C)CN([C@@H](C)CO)C(=O)c2cc(NC(=O)NC3CCCCC3)ccc2O1	x	52.4	x	x	x	x	x
SMILES	Shn3 inh set2	PAX8 reporter	Beta cell apopt	Gli-Sufu block	Mdm2 MdmX PPI	CSC inhib	Mdm2-MdmX conf	others
CC(=O)Nc1cc2c(cc1C(C)=O)OCCO2	-3.6	x	-0.6	-5.7	-10.2	-12.0	x
CCc1cc(=O)oc2c(CN3CCN(C)CC3)c(O)ccc12	-13.6	-20.3	-0.6	7.0	20.5	-4.2	x
O=C(C1CC1)N1c2ccccc2Sc2ccccc21	20.9	4.5	1.3	5.0	61.4*	71.1	55.4*	Full FLuc ctr=75.0*
Cc1cc(/C=C2\SC(=Nc3ccc(F)cc3)NC2=O)c(C)n1-c1ccc(S(N)(=O)=O)cc1	x	x	18.4	14.5	61.5*	51.7	46.8*	Full FLuc ctr=59.1*
Cc1ccnc(NC(=O)CCCOc2cc(=O)n(C)c3ccccc23)c1	-154.9	52.5	33.8	-119.0	75.1*	37.8	84.0*	Full FLuc ctr=117.4*
COc1ccc(OCC(=O)NNC(=S)NC(=O)C2CCCCC2)cc1	-1.0	-1.8	x	x	-8.0	2.4	x
CCCCNC(=O)CNC(=O)c1nn(-c2ccc(OC)cc2OC)c(=O)c2ccccc12	3.0	-28.3	-5.0	7.6	-2.1	-13.8	x
O=C(Cc1cccs1)N/N=C/c1ccccc1	-11.0	-3.4	-3.8	-28.9	34.5	-2.5	x
Cc1noc(C)c1NC(=O)Nc1ccc2c(c1)CC(=O)N([C@@H](C)CO)C[C@@H](C)[C@H](CN(C)C(=O)NC(C)C)O2	x	-6.2	x	x	x	x	x
CCNC(=O)Nc1ccc2c(c1)C(=O)N(C)[C@H]1CC[C@H](CC(=O)NCCN3CCCC3)O[C@@H]1CO2	x	4.0	x	x	x	x	x
CCOc1cccc(/C=N/NC(=O)c2ccc3c(c2)OCCO3)c1O	82.9	10.6	91.6*	36.7	56.0*	27.7	43.0*	Full FLuc ctr=45.3*
C[C@]12c3[nH]c4cc(-c5ccco5)ccc4c3CCN1C(=O)[C@@H](CC(=O)NCc1cccc(C(F)(F)F)c1)C[C@@H]2C(=O)N1CCOCC1	-9.0	29.3	x	15.8	37.4	x	x
Nc1nc(-c2ccccc2)c(-c2ccccc2)s1	0.4	x	x	-0.2	1.6	8.4	x
